Assay [1] in a line: binders of probe aFSTL3 on microarray, primary screen, stem cell growth factor project, biochemical, small-molecule microarray, fluorescence 635/667 (AID 1064).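 Further: measures binding of the biotinylated anti-FSTL3 antibody to printed compounds.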 Particulars: higher = more signal.
Assay [2] in a line: binders from COS7 lysate, DM2A8 probe, primary screen, torsin A project, cell lysate, small-molecule microarray, fluorescence 635/667 (AID 1065). The conditions noted are these: higher = more signal, COS7 lysate expressing mutant human TOR1A.
Assay [3] is described as follows: binders of probe aFGF2 on microarray, primary screen, stem cell growth factor project, biochemical, small-molecule microarray, fluorescence 635/667 (AID 1067).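 Further: measures binding of biotinylated aFGF2 protein to printed compounds on slides; z-score merges feature fluorescence and signal-to-noise across triplicate slides.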 The conditions noted are these: higher = more signal.
Assay [4] is described as follows: binders of probe aFGF10 on microarray, primary screen, stem cell growth factor project, biochemical, small-molecule microarray, fluorescence 635/667 (AID 1071).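 Further: score merges 667 nm spot intensity and signal to noise from triplicate slides.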 Particulars: higher = more signal.
The target of assay [5] is Neurogenic locus notch homolog protein 2 (Homo sapiens) (UniProt Q04721). As to the kind of experiment: Notch2 binders on small-molecule microarrays, primary screen, biochemical, small-molecule microarray, 635 nm fluorescence, stem cell growth factors (AID 1073). The conditions noted are these: Notch2 binding, higher = more signal.
Assay [6] has as its target Pro-neuregulin-1, membrane-bound isoform (Homo sapiens) (UniProt Q02297). Kind of assay: NRG1 binders on small-molecule microarrays, primary screen, psychiatric disease protein project, biochemical, small-molecule microarray, fluorescence 635/667 (AID 1075).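 Further: score combines 667 nm spot fluorescence with signal to noise.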 Particulars: NRG1 binding, 635 nm fluorescence, higher = more signal.
The subject of assay [7] is Neuregulin-1 EGF-like domain. Kind of assay: binders of neuregulin-1 EGF-like domain, primary screen, biochemical, small-molecule microarray, 635 nm fluorescence (AID 1081).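 Further: binding of the protein to compounds printed on small-molecule microarray slides.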 Particulars: small-molecule microarray binding, higher = more signal.
Assay [8] can be described thus: FRG1 promoter luciferase signal modulators, primary screen, FRG1 inhibition for FSHD, cell-based, C2C12 myotubes, firefly/Renilla luciferase, luminescence (AID 1084). The conditions noted are these: higher = more signal, called active from +8 up or from −8 down.
The nature of assay [9]: binders of probe aFST on microarray, primary screen, stem cell growth factor project, biochemical, small-molecule microarray, fluorescence 635/667 (AID 1086).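 Further: score merges 667 nm fluorescence with signal-to-noise of each printed compound spot.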 Particulars: higher = more signal.
Assay [10] is described as follows: binders of probe aHhip on microarray, primary screen, stem cell growth factor project, biochemical, small-molecule microarray, fluorescence 635/667 (AID 1087).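 Further: score merges spot fluorescence at 667nm with spot signal to noise ratio.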 The conditions noted are these: higher = more signal.
Assay [11] relates to PRMT1 (protein arginine N-methyltransferase 1). As to the kind of experiment: PRMT1 binders on small-molecule microarrays, primary screen, biochemical, small-molecule microarray, 635 nm fluorescence (AID 1088).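 Further: binding of Prmt1 protein to compounds spotted on small-molecule microarray slides.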 Particulars: small-molecule microarray binding, higher = more signal.
A short description of assay [12]: yeast growth modulation, basal conditions, primary screen, YJM789 clinical isolate, OD600, 24 h (AID 1089).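 Further: growth of clinical yeast isolate S. cerevisiae YJM 789 seeded 1000 cells per well; test concentration not given here.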 Particulars: S. cerevisiae YJM789 growth, higher = more signal, called active from +8 up or from −8 down.
A short description of assay [13]: fission yeast growth modulation, primary screen, strain 972, OD600, 24 h, no modulator (AID 1090).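 Further: basal condition with compound alone and no growth modifier present; test concentration not given here.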 The conditions noted are these: S. pombe 972 growth, higher = more signal, called active from +8 up or from −8 down.
Assay [14] can be described thus: S. cerevisiae growth modulation with rapamycin, primary screen, strain BY4716, OD600, 96 h (AID 1091). Further: test concentration not given here. Particulars: higher = more signal, called active from +8 up or from −8 down.
Assay [15] concerns the target Torsin-1A-interacting protein 2 (Homo sapiens) (UniProt Q8NFQ8). As to the kind of experiment: LULL1 binders on small-molecule microarray, primary screen, cell lysate, human LULL1 lysate, 635/667 nm fluorescence (AID 1092).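 Further: probe is lysate of COS7 cells overexpressing human LULL1; score merges per-feature 667 nm fluorescence with signal-to-noise.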 Particulars: hLULL1 lysate binding, 635 nm fluorescence, higher = more signal.
The nature of assay [16]: E. coli growth modulation, two-sided OD650, primary screen, E. coli filamentation project, strain DRC41, 24 h (AID 1093).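 Further: MC1000 strain lacking acrAB efflux and sulA so SOS filamentation is blocked; test concentration not given here.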 The conditions noted are these: OD650, 24 h, higher = more signal, called active from +8 up or from −8 down.
Assay [17] is described as follows: small-molecule microarray binders of probe aLefty2, primary screen, biochemical, biotinylated probe, 635/667 nm fluorescence (AID 1094).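 Further: score merges spot fluorescence near 667 nm with spot signal-to-noise ratio.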 Particulars: higher = more signal.
Assay [18] has as its system Noggin (protein binding on small-molecule microarray). As to the kind of experiment: Noggin binders on small-molecule microarray, primary screen, biochemical, 635/667 nm fluorescence (AID 1095).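 Further: score merges 667 nm feature fluorescence with signal to noise over triplicate slides.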 The conditions noted are these: 635 nm fluorescence, higher = more signal.
Assay [19] concerns the target Neurogenic locus notch homolog protein 3 (Homo sapiens) (UniProt Q9UM47). As to the kind of experiment: NOTCH3 binders on small-molecule microarray, primary screen, biochemical, 635/667 nm fluorescence (AID 1096). Particulars: NOTCH3 binding, 635 nm fluorescence, higher = more signal.
Assay [20] in a line: small-molecule microarray binders of probe aEGFR, primary screen, biochemical, biotinylated probe, 635/667 nm fluorescence (AID 1097).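 Further: probe is a biotinylated anti-EGFR antibody binding compounds printed on slides; score combines fluorescence near 667 nm and signal to noise of each spot.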 The conditions noted are these: higher = more signal.

SMILES strings stand for the structures. Calls of active or inactive are those of the source.

Chain of Pro-neuregulin-1, membrane-bound isoform (Homo sapiens) (Q02297 whole entry, looked up, the tested form may be a part, canonical isoform): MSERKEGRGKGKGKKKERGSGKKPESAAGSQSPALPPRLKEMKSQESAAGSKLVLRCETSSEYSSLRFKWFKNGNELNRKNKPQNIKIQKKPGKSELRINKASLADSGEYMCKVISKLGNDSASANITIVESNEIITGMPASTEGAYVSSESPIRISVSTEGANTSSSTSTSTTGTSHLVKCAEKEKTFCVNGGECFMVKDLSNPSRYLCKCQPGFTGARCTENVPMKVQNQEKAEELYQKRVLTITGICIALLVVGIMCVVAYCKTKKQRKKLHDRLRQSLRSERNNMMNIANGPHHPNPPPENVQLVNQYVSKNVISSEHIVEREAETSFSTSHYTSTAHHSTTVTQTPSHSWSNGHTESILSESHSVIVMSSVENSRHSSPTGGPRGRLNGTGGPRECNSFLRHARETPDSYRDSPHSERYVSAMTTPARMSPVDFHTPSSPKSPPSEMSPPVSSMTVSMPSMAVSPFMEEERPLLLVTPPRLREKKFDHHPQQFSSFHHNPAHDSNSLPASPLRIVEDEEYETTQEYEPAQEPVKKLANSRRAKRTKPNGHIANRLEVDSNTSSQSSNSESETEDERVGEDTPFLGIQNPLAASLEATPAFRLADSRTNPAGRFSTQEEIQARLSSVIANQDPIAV
Chain of Neurogenic locus notch homolog protein 3 (Homo sapiens) (Q9UM47 whole entry, looked up): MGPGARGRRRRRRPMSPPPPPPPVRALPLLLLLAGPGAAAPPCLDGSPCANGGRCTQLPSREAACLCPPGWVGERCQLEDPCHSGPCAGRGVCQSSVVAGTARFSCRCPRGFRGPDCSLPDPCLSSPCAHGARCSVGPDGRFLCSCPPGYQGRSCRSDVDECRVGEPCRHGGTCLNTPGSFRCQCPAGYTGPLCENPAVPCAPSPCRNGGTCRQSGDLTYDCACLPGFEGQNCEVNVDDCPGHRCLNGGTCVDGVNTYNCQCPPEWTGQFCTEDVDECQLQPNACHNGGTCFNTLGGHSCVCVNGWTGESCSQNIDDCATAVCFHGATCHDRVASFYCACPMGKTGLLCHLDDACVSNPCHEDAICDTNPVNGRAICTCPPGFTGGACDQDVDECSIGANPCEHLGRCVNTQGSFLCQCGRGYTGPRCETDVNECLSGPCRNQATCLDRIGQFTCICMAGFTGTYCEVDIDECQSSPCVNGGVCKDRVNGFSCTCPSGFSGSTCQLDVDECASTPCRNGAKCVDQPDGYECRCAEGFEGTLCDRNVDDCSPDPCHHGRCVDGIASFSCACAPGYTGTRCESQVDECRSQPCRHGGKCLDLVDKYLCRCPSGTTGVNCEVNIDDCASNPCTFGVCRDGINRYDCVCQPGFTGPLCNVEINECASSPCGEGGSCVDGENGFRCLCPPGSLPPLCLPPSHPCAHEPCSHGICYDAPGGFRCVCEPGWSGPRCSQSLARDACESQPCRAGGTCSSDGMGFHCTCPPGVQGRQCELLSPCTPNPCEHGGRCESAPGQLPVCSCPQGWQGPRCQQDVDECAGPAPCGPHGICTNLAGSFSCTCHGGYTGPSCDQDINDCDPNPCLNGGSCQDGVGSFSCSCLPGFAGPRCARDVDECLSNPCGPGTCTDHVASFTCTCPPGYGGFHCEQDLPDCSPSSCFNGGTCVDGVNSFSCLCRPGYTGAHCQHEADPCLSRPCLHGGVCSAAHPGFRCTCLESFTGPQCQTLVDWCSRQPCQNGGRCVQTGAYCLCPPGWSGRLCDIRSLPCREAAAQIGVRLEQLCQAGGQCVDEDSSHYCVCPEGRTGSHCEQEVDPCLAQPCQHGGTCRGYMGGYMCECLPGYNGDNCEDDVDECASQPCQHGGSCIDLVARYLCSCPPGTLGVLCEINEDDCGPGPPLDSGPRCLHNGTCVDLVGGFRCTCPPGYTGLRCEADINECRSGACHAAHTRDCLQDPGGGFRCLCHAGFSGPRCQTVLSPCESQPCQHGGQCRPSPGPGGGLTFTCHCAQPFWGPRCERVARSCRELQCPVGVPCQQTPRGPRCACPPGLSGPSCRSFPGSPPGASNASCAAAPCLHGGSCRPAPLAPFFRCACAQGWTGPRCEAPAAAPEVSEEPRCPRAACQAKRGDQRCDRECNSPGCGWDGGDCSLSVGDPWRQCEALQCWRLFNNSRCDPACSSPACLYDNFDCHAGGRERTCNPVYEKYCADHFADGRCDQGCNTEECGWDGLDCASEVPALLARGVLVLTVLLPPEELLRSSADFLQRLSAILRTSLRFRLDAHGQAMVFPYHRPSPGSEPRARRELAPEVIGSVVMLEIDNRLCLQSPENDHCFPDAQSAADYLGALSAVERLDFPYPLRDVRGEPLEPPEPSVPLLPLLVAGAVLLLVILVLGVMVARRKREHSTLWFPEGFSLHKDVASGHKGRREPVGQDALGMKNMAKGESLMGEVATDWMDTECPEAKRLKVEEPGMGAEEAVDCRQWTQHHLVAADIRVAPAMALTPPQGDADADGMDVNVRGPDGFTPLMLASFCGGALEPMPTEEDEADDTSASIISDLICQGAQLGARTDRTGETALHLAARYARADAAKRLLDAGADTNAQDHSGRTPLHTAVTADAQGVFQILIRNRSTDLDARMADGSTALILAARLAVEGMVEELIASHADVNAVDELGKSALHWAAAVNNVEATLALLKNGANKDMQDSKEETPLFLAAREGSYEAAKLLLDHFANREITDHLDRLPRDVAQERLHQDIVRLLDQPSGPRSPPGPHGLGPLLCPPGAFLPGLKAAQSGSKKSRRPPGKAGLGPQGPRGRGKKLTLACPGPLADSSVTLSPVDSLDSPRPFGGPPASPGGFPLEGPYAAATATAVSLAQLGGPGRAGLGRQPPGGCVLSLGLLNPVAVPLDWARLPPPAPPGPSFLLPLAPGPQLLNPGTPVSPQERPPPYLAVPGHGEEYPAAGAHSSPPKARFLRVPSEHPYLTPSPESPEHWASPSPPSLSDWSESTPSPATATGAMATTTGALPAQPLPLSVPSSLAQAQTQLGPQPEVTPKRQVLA
Chain of Torsin-1A-interacting protein 2 (Homo sapiens) (Q8NFQ8 whole entry, looked up): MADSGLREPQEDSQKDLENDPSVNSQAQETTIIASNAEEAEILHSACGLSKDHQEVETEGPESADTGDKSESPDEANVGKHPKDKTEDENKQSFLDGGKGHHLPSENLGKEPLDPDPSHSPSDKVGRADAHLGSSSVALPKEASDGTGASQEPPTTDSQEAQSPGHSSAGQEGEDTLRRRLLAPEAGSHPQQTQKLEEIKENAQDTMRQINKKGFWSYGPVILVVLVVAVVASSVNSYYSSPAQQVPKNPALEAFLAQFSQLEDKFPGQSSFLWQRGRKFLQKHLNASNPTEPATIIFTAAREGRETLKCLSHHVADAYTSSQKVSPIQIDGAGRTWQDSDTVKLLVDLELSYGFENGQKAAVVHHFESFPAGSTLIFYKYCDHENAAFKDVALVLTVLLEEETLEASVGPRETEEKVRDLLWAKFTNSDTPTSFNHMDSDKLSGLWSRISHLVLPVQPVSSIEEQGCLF

For `CCCNC(=O)[C@@]1(C)c2ccccc2C(=O)N(Cc2ccc(OC(F)(F)F)cc2)[C@H]1c1ccc(CO)cc1`, the composite z-score in [1] was 0.29; in [2] it was -0.0811; in assay [3] it was 0.015; in assay [4], -0.387; in [5] it was -0.321; in assay [6], 1.2. In addition, the composite z-score in assay [7] was 1.3; in assay [9], -0.337; in assay [10], 0.28; in assay [11] it was 0.294; in [15] it was -0.416; in [17], 0.0241. Further, the composite z-score in assay [18] is -0.432; in [19] it was 0.13; in [20], -0.18. In addition, the z-score in [8] is -3.98 (inactive); in assay [12], -0.446 (inactive); in [13], 0.242 (inactive); in assay [14], -0.548 (inactive); in assay [16], 0.922 (inactive).
Regarding `Cc1ccc(S[C@]2(C(=O)NCCCN(C)C)CC(=O)N(C(C)C)[C@@H]2c2ccc(CO)cc2I)cc1`, the composite z-score in assay [1] is 0.052; in [2], -0.54; in assay [3], -0.0954; in [4], -0.238; in assay [5] it was -0.373; in assay [6] it was 0.994. The composite z-score in assay [7] is 0.861; in assay [9], -0.152; in [10], -0.354; in [11] it was 1.05; in assay [15], 2.88; in assay [17] it was -0.0654. The values for the composite z-score in assay [18], in [19] and in [20] were -0.521, -0.0055 and -0.142, respectively. The z-score in assay [8] was -0.312 (inactive); in assay [12] it was -1.25 (inactive); in [13], -2.91 (inactive); in assay [14], -1.13 (inactive); in assay [16], 0.0601 (inactive).
On to `O=C1c2ccccc2[C@@]2(Cc3ccccc3N(Cc3ccccc3)C2=O)[C@H](c2ccc(CO)cc2)N1Cc1ccccc1C(F)(F)F`, for which the composite z-score was 0.178 in assay [1]; -1.44 in assay [2]; -0.083 in assay [3]; -0.236 in [4]; -0.233 in assay [5]; 0.363 in [6]. The composite z-score in assay [7] is 0.114; in [9], -0.0954; in [10] it was -0.125; in assay [11], -0.325; in assay [15] it was 2.03; in assay [17], -0.222. In addition, the composite z-score in [18] was -0.848; in assay [19] it was 0.117; in [20], -0.243. The z-score in assay [8] is -0.366 (inactive); in [12], 0.376 (inactive); in assay [13], -0.666 (inactive); in assay [14], -1.11 (inactive); in assay [16], 0.127 (inactive).
For the compound `O=C1C2C=CC(C(O)c3ccccn3)N(Nc3ccccc3F)C2C(=O)N1c1ccccc1` (stereo not given), the composite z-score is -0.22 in [1]; 0.135 in assay [2]; -0.047 in assay [3]; 0.4 in assay [4]; 0.417 in assay [5]; 0.301 in assay [6]. Moreover, the composite z-score is 1.02 in assay [7]; 0.19 in [9]; -0.0945 in assay [10]; 0.0392 in assay [11]; 1 in assay [15]; -0.0561 in assay [17]. Moreover, the composite z-score was 0.0291 in assay [18], -0.584 in assay [19] and -0.0581 in assay [20]. Moreover, the z-score in [8] was 1.9 (inactive); in assay [12] it was 0.839 (inactive); in [13] it was 0.0161 (inactive); in assay [14], -0.207 (inactive); in assay [16], -0.717 (inactive).
For the compound `Cc1cccc(/C=C/C=O)c1`, the composite z-score in assay [1] is -0.305; in [2], -0.582; in [3], -0.0996; in assay [4], 0.0071; in [5] it was -0.663; in [6], 0.27. For the same compound, the composite z-score is 0.928 in assay [7]; 0.211 in [9]; -0.056 in assay [10]; 0.425 in assay [11]; 1.54 in [15]; -0.186 in assay [17]. Besides, the composite z-score in assay [18] was 0.0535; in assay [19], -0.136; in [20] it was -0.246. Besides, the z-score in assay [8] was 0.641 (inactive); in assay [12] it was 0.897 (inactive); in [13] it was -4.56 (inactive); in assay [14] it was -0.104 (inactive); in [16], -0.0384 (inactive).

Values taken from PubChem BioAssay.
